Source: PubChem
In the library only some 2.4% were active in any assay of this set; here they are far more common.
Pol eta inh: inhibitors of human DNA polymerase eta; recombinant Pol eta, fluorescent DNA replication assay; 1.2% of 390,000 active; Q9Y253; AID 588591; Potency, µM (series often up to 114 µM), inactives show top-dose activity change, negative = inhibition, usual class: inhibitors; note: % is set by controls: 0 for no effect and ±100 for the full control effect
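Pol eta at 10 nM preincubated with compounds 15 min at room temperature; reaction started with fluorescent substrate (50 nM final) and read kinetically at 0 and 10 min.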
Pol beta inh: inhibitors of human DNA polymerase beta | P06746 | 1.3% of 340,000 active | Potency, µM (series often up to 114 µM), without a hit: at the top dose activity change, negative = inhibition, most hits filed as inhibitors | Pol beta primer extension/strand displacement, fluorescence kinetic | AID 485314; note: % is set by controls: 0 for no effect and ±100 for the full control effect
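Kinetic readout of DNA synthesis with strand displacement by Pol beta. Compound and 10 nM enzyme sit 15 min at room temperature; 50 nM substrate starts the reaction, read immediately and at 10 min.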
Pol kappa inh: inhibitors of human DNA polymerase kappa | Q9UBT6 | 0.53% of 400,000 active | purified Pol kappa, fluorescent DNA synthesis assay, 10 min | Potency, µM (top dose mostly 107 µM), for the others: at the highest dose activity, negative = inhibition, usual class: inhibitors; note: % is set by controls: 0 for no effect and ±100 for the full control effect
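Activity was followed as the change in fluorescence between reads at 0 and 10 min after starting the reaction with 50 nM substrate. Beforehand, 10 nM polymerase had been preincubated with compound for 15 min at room temperature.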
Pol iota inh: inhibitors of human DNA polymerase iota. Q9UNA4. Pol iota fluorescent replication assay, 10 min. Potency, µM (series often up to 115 µM), for the others: top-dose activity, negative = inhibition, actives largely listed as inhibitors. 1% of 390,000 active. AID 588590
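Fluorescent replication assay read twice, at 0 min and 10 min after adding 50 nM (final) substrate. Enzyme (10 nM) and compounds were first incubated 15 min at room temperature; enzyme-free buffer wells were negative controls.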
FEN1 inh: inhibitors of human flap endonuclease 1 | 0.35% of 390,000 active | AID 588795 | Recombinant FEN1 flap cleavage, fluorescence, 15 min | Potency, µM (titrated, usually from 114 µM), for the others: at the top dose activity change, negative = inhibition, actives largely listed as inhibitors | P39748; note: % is set by controls: 0 for no effect and ±100 for the full control effect; nearly all actives have a fitted effect of over 65% in size
Target sequence (P39748 whole entry, looked up): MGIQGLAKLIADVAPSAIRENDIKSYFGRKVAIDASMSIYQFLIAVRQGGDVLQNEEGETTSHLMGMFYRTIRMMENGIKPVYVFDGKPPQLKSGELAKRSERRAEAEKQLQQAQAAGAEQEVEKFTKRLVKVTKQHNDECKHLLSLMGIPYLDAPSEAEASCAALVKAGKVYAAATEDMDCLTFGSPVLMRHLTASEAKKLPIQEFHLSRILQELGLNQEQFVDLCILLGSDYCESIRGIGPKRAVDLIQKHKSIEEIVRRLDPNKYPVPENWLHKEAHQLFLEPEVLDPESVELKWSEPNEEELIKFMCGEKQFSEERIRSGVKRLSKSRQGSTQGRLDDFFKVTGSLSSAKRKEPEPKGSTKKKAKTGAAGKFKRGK
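FEN1 at 10 nM preincubated with compounds 15 min at room temperature, then flap DNA substrate added at 50 nM final. Signal read at 0 and 15 min; concentration-response fitted with four-parameter Hill equation.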
WRN inhibitor: WRN helicase (human) inhibition; WRN helicase unwinding, fluorescent forked duplex, kinetic; Potency, µM (highest dose often 114 µM), without a hit: at the top dose activity change, negative = inhibition, hits mostly inhibitors; 0.46% of 360,000 active; note: % is set by controls: 0 for no effect and ±100 for the full control effect; nearly all actives have a fitted effect of over 55% in size
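Screening of the MLSMR collection measured strand separation of a quenched forked DNA duplex (100 nM) by 20 nM WRN with 2 mM ATP, all final. Compounds were preincubated with enzyme 15 min at room temperature.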
The depositor's hits bear a star; ? = inconclusive; . = not tested or not shown; ! = not active in a repeat; [ ] = dose if it differs, or a comment. Calls come from the whole dose curve; as a rule, active = well fitted curve in the direction sought with a large enough effect; inconclusive = small, poorly fitted or top-dose-only effect, or another doubt; inactive = no such curve, though single readings can be large; an effect the other way counts as inactive or inconclusive. Potency is the fitted concentration of half-maximal effect.

SMILES	Pol eta inh	Pol beta inh	Pol kappa inh	Pol iota inh	FEN1 inh	WRN inhibitor
C=CCN1C=C2C(=O)C(C)(OC(=O)C3CCCC3)C(=O)C=C2C=C1c1ccsc1 (configuration not stated)	4%	0%	-22%	?	-2%	-4%
Cc1ccc(C)c(NC(=O)CN(C)C(=O)c2cccc(N3C(=O)CCC3=O)c2)c1	-1%	.	9%	27%	-2%	-2%
Cc1cc2c([nH]c3ccccc32)c(C)n1	-18%	14%	-14%	27%	-17%	7%
NC(N)=N/N=C/c1ccccc1	-9%	8%	-6%	-19%	-7%	-12%
O=[N+]([O-])c1ccc(/C=N/Nc2nc3ccccc3o2)cc1	-1%	45µM*	-3%	-1%	4%	-2%
O=C(O)CN1C(=O)/C(=C\c2cccc(OCc3ccccc3F)c2)SC1=S	?	9%	-12%	?	-10%	-16%[57.1 µM]
CC1(C)C=Cc2c(c3c(c4c(=O)c(-c5ccc(O)cc5)coc24)OC(C)(C)CC3)O1	-14%	11µM*	-9%	3%	-4%	-2%
COc1ccc(NC(=O)CCCn2nc(C)c3c(C)n(-c4ccccc4)nc3c2=O)cc1OC	-10%	9%	0%	28%	-4%	-5%
Cc1ccc(NC(=O)Cn2cc(S(=O)(=O)N3CCCC3)c(S(=O)(=O)N3CCCC3)c2)cc1F	-16%	0%	-7%	9%	15%	.
COc1cc(/C=C2/SC(=S)NC2=O)ccc1OS(=O)(=O)c1ccc(C)cc1	28µM*	35µM*	-19%	?	79µM*	?
Cc1cccc(N(CC(N)=O)C2SC(=O)N(Cc3cccc(C(=O)O)c3)C2=O)c1 (configuration not stated)	-8%	-11%	-17%	-9%	-4%	.
O=C(NC1CCCCC1)c1c2c(nc3ccccc13)CCC2	?	20µM*	-19%	79µM*	-9%	0%[11.6 µM]
COC(=O)c1sc2nc(C)cc(C)c2c1N	-8%	1%	-2%	3%	-17%	-6%
COc1cccc(N2CCN(C(=O)CCS(=O)(=O)c3ccc4c(c3)oc(=O)n4C)CC2)c1	?	?	?	71µM*	-4%	-14%
O=c1cc(-c2ccc(O)c(O)c2)oc2ccccc12	.	.	14µM*	.	.	.
Cc1ccc(OCC(=O)Nc2cc(NC(=O)COc3ccc(C)c(C)c3)cc(C(=O)O)c2)cc1C	?	50µM*	-20%	-15%	?	-11%
O=C1N=C(N2CCOCC2)S/C1=C\c1ccc(OS(=O)(=O)c2ccccc2)cc1	-12%	11%	2%[60.1 µM]	14%	-8%	-11%
N#C/C(=C(/O)COC(=O)CCc1ccc(S(=O)(=O)N2CCOCC2)cc1)c1nc2ccccc2[nH]1	14µM*	35µM*	-23%	-12%	5%	-28%
O=C(N/N=C/C=C/c1ccco1)c1cnccn1	?	-14%	-24%	?	-5%	-30%
CCOc1cc(/C=C/c2cccc[n+]2C)ccc1OCC(=O)Nc1ccc(C)cc1	-20%	13µM*	?	?	-5%	0%
O=C(O)CCCCC1CCSS1 (configuration not stated)	0%	1.1µM*	6.7µM*!	19%	-10%	-21%
COc1ccc(Cn2c(=O)[nH]c3cc(C(=O)NCCC(C)C)ccc3c2=O)cc1	-17%	15%	-2%	26%	6%	.
COc1ccccc1-c1cnc(C(O)c2ccc(C)cc2C)[nH]1 (configuration not stated)	.	.	.	.	.	3%[57.1 µM]
COc1ccc2[nH]cc(CCNc3ncnc4ccc(-c5cccnc5)cc34)c2c1	.	.	0%[60.1 µM]	.	.	.
CCCCCCCCCC[n+]1ccc(/C=C/c2c(C)[nH]c3ccccc23)cc1	.	.	-23%	-8%	79µM*	.
O=C(N/N=C/c1ccc2c(c1)OCO2)c1cc(-c2ccco2)nc2ccccc12	?	.	?	3.2µM*	11%	-6%[11.6 µM]
